# Bioassay records (PubChem)
# CIT2 TOR yeast – modulators of CIT2-GFP expression in yeast, primary screen, S. cerevisiae, GFP fusion, multiplex flow cytometry, MLPCN library; S. cerevisiae CIT2-GFP strain, 3 h; 100 means same as DMSO wells; GFP response vs DMSO, % at 10 µM; 320,000 tested, 0.065% active;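 active means GFP response relative to DMSO above a set limit, near the screen mean plus 3 SD, cut at about 150% in these data; inconclusive means Fewer than 70 cells measured for a yeast strain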;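 further: ratio of well median GFP fluorescence to mean of DMSO wells on the plate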
# RPL19A TOR yeast – RPL19A-GFP expression modulators in yeast, primary screen, cell-based, S. cerevisiae, multiplex flow cytometry, MLPCN; AID 2025, 2009; 330,000 tested, 0.3% active; percent response vs DMSO, % at 10 µM; S. cerevisiae RPL19A-GFP strain, 3 h; active compounds read low;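 active means percent response vs DMSO below 50%; inconclusive means fewer than 70 events counted for the yeast strain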;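 further: median channel GFP fluorescence of the barcoded RPL19A-GFP strain; ratio of sample median GFP to plate DMSO average so 100% = DMSO; lower means less RPL19A-GFP as with rapamycin TOR inhibition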
# MEP2-GFP yeast – modulators of MEP2-GFP levels in yeast, primary screen, S. cerevisiae, multiplex flow cytometry, MLPCN library | GFP response vs DMSO, % at 10 µM | 330,000 tested, 0.51% active | AID 2016, 2009 | S. cerevisiae MEP2-GFP strain, 3 h; 100% = DMSO control level;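 active means GFP response versus DMSO above a set limit, roughly screen mean plus 3 SD, cut at about 180% in these data; inconclusive means fewer than 70 cells counted for a yeast strain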;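 further: median GFP fluorescence of the barcode-gated MEP2-GFP cells per well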
# AGP1 TOR yeast – modulators of AGP1-GFP expression in yeast TOR pathway, primary screen, cell-based, multiplex flow cytometry, S. cerevisiae, MLPCN library; AID 2066, 2009; 320,000 tested, 0.02% active; 3 h; GFP as percent of DMSO wells; GFP response vs DMSO, % at 10 µM;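 active means GFP response relative to DMSO above a set limit, near screen average plus 3 SD, cut at about 150% in these data; inconclusive means fewer than 70 cells counted for the yeast strain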;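 further: median GFP channel fluorescence of the gated AGP1 strain per well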
# LAP4-GFP MLPCN – modulators of LAP4-GFP expression in yeast, primary screen, S. cerevisiae, multiplex flow cytometry, MLPCN library | 3 h; median GFP as percent of DMSO wells | GFP response vs DMSO, % at 10 µM | 320,000 tested, 0.34% active | AID 2023, 2009;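 active means GFP response vs DMSO above a set limit, about the screen mean plus 3 SD, cut at about 150% in these data; inconclusive means under 70 cell events counted for the yeast strain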
# Active calls of the source: *; ? = inconclusive; · = no result shown; [ ] = remark or other dose. Compounds with a hit are over-represented: about 0.92% of the library has one in this group of screens.
SMILES,CIT2 TOR yeast,RPL19A TOR yeast,MEP2-GFP yeast,AGP1 TOR yeast,LAP4-GFP MLPCN
CC1(COS(N)(=O)=O)CCCCC1,·,98.1,91.3,83.6,99.7
O=C(Nc1cccnc1)c1ccc(-c2ccc(Cl)cc2)o1,65.7,83.6,87.7,74.4,245.2*
CCc1ccc(/C=C2\Oc3c(ccc(O)c3CN3CCN(CCO)CC3)C2=O)cc1,?,45.5*[may fluoresce violet],192.4*[may fluoresce violet],20.1,96.5
O=C(CN1CCCC1)N/N=C/c1c(O)ccc2ccccc12,98.4,102.2,99.5,99.4,93.4
CC(C)(Cc1ccccc1)/[N+]([O-])=C\c1ccc(C(F)(F)F)cc1,103.2,102.2,86.4,89.8,108.3
COC(=O)C(NC(=O)c1ccccc1)=C1C=C(C)OC(C)=C1,?,63.9,209.2*[may fluoresce violet],·,100.8
Cc1cnc(C(=O)OCC(=O)c2ccc(F)cc2)cn1,90.7,94.7,92.7,91.6,87.1
O=C(Nc1nccs1)C1CCCN1S(=O)(=O)c1ccc(F)cc1 (stereo unspecified),171.6*,105.4,132.0,114.2,122.0
FC(F)(F)c1ccccc1-n1ccnc1,72.0,89.3,99.2,74.7,108.4
COc1ccc(N2CCN(C(=O)Cn3c(=O)[nH]c4ccsc4c3=O)CC2)cc1,?,45.4*[may fluoresce violet],573.1*[may fluoresce violet],?,97.0
Cc1cc(C=C2C(=O)c3ccccc3C2=O)c(C)n1-c1cccc(C(=O)O)c1,106.0,104.2,214.3*,82.5,122.7
CCOc1ccc(/C=N/NC(=O)c2nnn(-c3nonc3N)c2-c2ccc(OCC)cc2)cc1,116.6,106.2,106.6,103.6,92.2
COC(=O)/C(=C/c1c[nH]c2ccccc12)NC(C)=O,115.2,107.0,113.2,108.4,100.1
O=[N+]([O-])c1cccc(C(=NCc2ccccc2)NO)c1,104.1,103.9,107.0,99.9,100.2
N=c1c(C(=O)NC2CCCCC2)cc2c(=O)n3ccccc3nc2n1Cc1cccnc1,?,32.7*[may fluoresce violet],180.1*[may fluoresce violet],?,?
Cn1nc(C(=O)OCC(=O)Nc2sccc2C(N)=O)c2ccccc2c1=O,98.0,99.8,105.0,98.4,96.9
CC(=O)COc1cc(C)cc2oc(=O)cc(-c3ccccc3)c12,104.4,102.0,104.2,103.2,101.5
CCN(CC)CCCN(Cc1cc2cc3c(cc2[nH]c1=O)OCO3)C(=S)Nc1ccccc1,109.6,64.9,102.9,120.1,153.3*
Cc1ccc(S(=O)(=O)NCC(=O)N(CC(=O)NCc2ccco2)Cc2ccc(F)cc2)cc1,?,66.7,278.9*[may fluoresce violet],24.7,85.4
CCc1nnc(NC(=O)c2ccc3ccccc3n2)s1,80.8,105.9,111.0,86.3,100.4
O=c1c2ccccc2n(CC(O)CN2CCOCC2)c2ccccc12 (stereo unspecified),?,36.3*[may fluoresce violet],?,?,57.9
O=C(CSc1nncs1)NC1CCCCCCC1,84.1,93.7,95.7,92.7,95.8
Cn1c(=O)c(C(=O)Nc2ncccc2O)c(O)c2ccccc21,49.1,30.4*,104.8,28.7,88.0
Cc1nn(C)c(C(=O)Sc2cccc(Cl)c2)c1[N+](=O)[O-],102.7,107.1,97.4,109.9,154.2*
c1ccc(CSc2ccc(-c3ccccn3)nn2)cc1,82.7,90.7,108.5,92.9,155.2*
COc1ccccc1CNC(=O)CCC(=O)N1Cc2cccc(OC)c2Oc2ncccc21,?,13.8*[may fluoresce violet],171.4,?,78.5
CC(NC(=O)c1ccc(C(C)(C)C)cc1)C(c1cccs1)N1CCOCC1 (stereo unspecified),106.3,105.3,112.4,112.1,119.6
O=C(O)CSc1nc2ccccc2n1Cc1ccccc1,?,52.1,352.2*[may fluoresce violet],20.1,103.8
COc1ccc(S(=O)(=O)NCCNC(=O)N2CCOCC2)cc1,172.7*[may fluoresce green],96.6,114.5,125.2,114.4
